Source: the supplement of paper PMC10498489
About 330 (14%) of roughly 2,300 compounds showed activity.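 Rule for the calls: active = median modified Z-score above 1.96; inactive = 1.96 or below.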 Not all results are given here.

What follows are molecules tested on HepG2 Srxn1-GFP reporter cells (+30 nM CDDO-Me) (assay: Srxn1-GFP intensity median modified Z-score relative to plate median; higher = stronger NRF2 / oxidative stress reporter activation, active = hit call of the paper). Details: 10 µM; exposure time: 24h.
Summary of the method: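 HepG2 Srxn1-GFP BAC reporter cells were seeded at 20,000 per well in 96-well plates and co-exposed for 24 h to compound at 10 μM and an NRF2 activator at 30 nM, with DMSO at ≤0.1%, in three replicate plates. Cells were fixed with formaldehyde, stained with Hoechst and imaged by confocal microscopy, and cytoplasmic GFP was measured per cell, with images holding under 100 cells discarded. The reported value is the median over replicates of each plate's modified Z-score of GFP intensity. For this score, scaling used 1.4826 × median absolute deviation.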

Structure (SMILES)	Srxn1-GFP intensity median modified Z-score
CC(=CC(=O)OCCCCCCCCC(=O)O)C[C@@H]1OC[C@H](C[C@@H]2O[C@H]2[C@@H](C)[C@H](C)O)[C@@H](O)[C@H]1O [euspeclibcmpd851]	0.838 (inactive)
NCCCCC(NC(CCc1ccccc1)C(=O)O)C(=O)N1CCCC1C(=O)O (centres undefined) [euspeclibcmpd423]	0.0552 (inactive)
CC(=O)OC1CCC2(C)C(=CC=C3C2CCC2(C)C3CCC2C(C)/C=C/C(C)C(C)C)C1(C)C (stereo not drawn) [euspeclibcmpd1343]	1.93 (inactive)
NC[C@H]1O[C@H](OC2[C@@H](N)C[C@@H](N)[C@H](O[C@H]3O[C@H](CO)[C@@H](O)[C@H](N)[C@H]3O)[C@H]2O)[C@H](O)[C@@H](O)[C@@H]1O (some centres undefined) [euspeclibcmpd168]	-0.199 (inactive)
CCCc1nc2c(C)cc(-c3nc4ccccc4n3C)cc2n1Cc1ccc(-c2ccccc2C(=O)O)cc1 [euspeclibcmpd729]	3.15 (active)
COc1cc2oc3cc(OC)c(OC)c(C=CC(C)C)c3c(=O)c2c(O)c1CC=C(C)C [euspeclibcmpd1769]	-0.34 (inactive)
O=C(c1ccccc1Nc1cccc(C(F)(F)F)c1)N1CCC1	1.38 (inactive)
C[C@@H]1CC[C@H]2C(C)(C)C3CC12CC[C@@]3(C)O (some centres undefined) [euspeclibcmpd1468]	-0.304 (inactive)
CCN1CCN(C(=O)NC(C(=O)NC2C(=O)N3C2SC(C)(C)[C@@H]3C(=O)O)c2ccccc2)C(=O)C1=O (stereo partly drawn) [euspeclibcmpd2069]	0 (inactive)
C1N2CN3CN1CN(C2)C3 [euspeclibcmpd187]	9.99 (active)
CC(N=C(N=c1cc[nH]cc1)NC#N)C(C)(C)C (centres undefined) [euspeclibcmpd960]	0.333 (inactive)
CC[C@H]1OC(=O)C(C)[C@@H](O[C@H]2C[C@@](C)(OC)[C@@H](O)[C@H](C)O2)[C@H](C)[C@@H](O[C@@H]2O[C@H](C)C[C@H](N(C)C)[C@H]2O)[C@](C)(O)CC(C)C(=O)C(C)[C@@H](O)[C@]1(C)O (some centres undefined) [euspeclibcmpd2296]	-0.138 (inactive)
N=C(N)c1ccc(N=NNc2ccc(C(=N)N)cc2)cc1 [euspeclibcmpd1093]	0.338 (inactive)
O=S(=O)(O)c1cc(I)c(O)c2ncccc12 [euspeclibcmpd2311]	-0.435 (inactive)
O=C(OCC(=O)N1CCCC1)c1sc2cc(Cl)cc(Cl)c2c1Cl	0.374 (inactive)
NC(=O)CCC(NC(=O)C(N)CO)C(=O)O (stereo not drawn) [euspeclibcmpd2427]	-0.15 (inactive)
C=CC/C1=C\C(C)C[C@H](C)C[C@H](OC)[C@H]2O[C@@](O)(C(=O)C(=O)N3CCCCC3C(=O)O[C@H](/C(C)=C/C3CC[C@@H](O)[C@H](OC)C3)[C@H](C)[C@@H](O)CC1=O)[C@H](C)C[C@@H]2OC (some centres undefined) [euspeclibcmpd642]	0.0384 (inactive)
O=c1c(O)c(-c2ccc(O)c(O)c2)oc2cc(O)cc(O)c12	0.376 (inactive)
CC(=O)C1CCC2C3CC=C4C[C@@H](OC(=O)CCC(=O)O)CC[C@]4(C)C3CC[C@]12C (some centres undefined) [euspeclibcmpd854]	1.01 (inactive)
Nc1ccc(S(=O)(=O)c2ccc(N)cc2)cc1 [euspeclibcmpd82]	0 (inactive)
O=C1OC(c2ccc(O)cc2)(c2ccc(O)cc2)c2ccccc21 [euspeclibcmpd234]	1.62 (inactive)
O=c1c(CC[S+]([O-])c2ccccc2)c(O)n(-c2ccccc2)n1-c1ccccc1 (centres undefined) [euspeclibcmpd282]	-0.197 (inactive)
C[C@H](CCC(=O)O)[C@H]1CCC2C3C(=O)CC4CC(=O)CC[C@]4(C)C3CC(=O)[C@@]21C (some centres undefined) [euspeclibcmpd2057]	-0.197 (inactive)

Structure (SMILES)	Srxn1-GFP intensity median modified Z-score
N=c1c2c([nH]c3ccccc13)CCCC2 [euspeclibcmpd944]	-0.0541 (inactive)
C=CCOC(=O)C1=C(C)NC(C)=C(C(=O)OCC=C)C1/C=C/c1ccccc1	4.92 (active)
C[C@H]1O[C@H](OC[C@@H]2O[C@H](Oc3c(-c4ccc(OCCO)c(OCCO)c4)oc4cc(OCCO)cc(O)c4c3=O)[C@@H](O)[C@H](O)[C@H]2O)[C@@H](O)[C@@H](O)[C@@H]1O [euspeclibcmpd1205]	-0.542 (inactive)
COc1ccccc1O [euspeclibcmpd1265]	-0.0107 (inactive)
S=c1ccss1 [euspeclibcmpd2055]	7.86 (active)
Oc1ccc2c(c1)OC[C@]1(O)C=c3cc(O)c(O)cc3=C21 [euspeclibcmpd1461]	-0.856 (inactive)
O=C1/C(=C/c2cccs2)CCC/C1=C\c1cccs1 [euspeclibcmpd465]	36.6 (active)
O=c1cc(-c2ccccc2O)oc2cc(O)ccc12 [euspeclibcmpd1982]	-0.161 (inactive)
CC(C)Cn1cnc2c(=N)[nH]c3ccccc3c21 [euspeclibcmpd542]	-0.55 (inactive)
Oc1ccc(C(O)O)[nH]1 [euspeclibcmpd1237]	-0.421 (inactive)
CC(C)N1CCN(c2ccc(OC[C@H]3CO[C@](Cn4cncn4)(c4ccc(Cl)cc4Cl)O3)cc2)CC1 [euspeclibcmpd617]	1.6 (inactive)
CCOC(=O)c1ccc(O)cc1 [euspeclibcmpd974]	-0.257 (inactive)
CCCCCCCCCCCCCCCCC(C(=O)O)C(O)(CC(=O)O)C(=O)O (stereo not drawn) [euspeclibcmpd1735]	3.83 (active)
CCNCC(O)COc1ccc(CCOC)cc1 (centres undefined)	1.2 (inactive)
Oc1c(I)cc(I)c2cccnc12 [euspeclibcmpd2015]	1.62 (inactive)
Cc1cc(/C=C/c2ccc3cc(N(C)C)ccc3[n+]2C)c(C)n1-c1ccccc1 [euspeclibcmpd260]	28.6 (active)
CCCCOc1ccc(C(=O)CCN2CCCCC2)cc1 [euspeclibcmpd107]	3.53 (active)
CN[C@@H]1[C@@H](O[C@H]2O[C@H](CO)[C@@H](N)[C@H](O)[C@H]2O)O[C@H]2C[C@@H](N)[C@H](O[C@H]3[C@H](O)[C@@H](O)[C@H](N)C[C@@H]3N)O[C@@H]2[C@@H]1O [euspeclibcmpd2180]	-0.708 (inactive)
Cn1c(=O)c2nc[nH]c2n(C)c1=O [euspeclibcmpd290]	-0.062 (inactive)
Cc1cc2nc3ccc(N(C)C)cc3[s+]c2cc1N [euspeclibcmpd1030]	9 (active)
CC(=O)O[C@H]1C[C@@H](OC(C)=O)C(C)(C)C2CC(=O)[C@]3(C)C(CC[C@@]4(C)[C@H](c5ccoc5)OC(=O)C5O[C@]543)[C@]21C (some centres undefined) [euspeclibcmpd1589]	0.448 (inactive)
CC[C@H]1OC(=O)C(C)[C@@H](O[C@H]2C[C@@](C)(OC)[C@@H](O)[C@H](C)O2)[C@H](C)[C@@H](O[C@@H]2O[C@H](C)C[C@H](N(C)C)[C@H]2O)[C@](C)(O)C[C@@H](C)CN(C)[C@H](C)[C@@H](O)[C@]1(C)O (some centres undefined) [euspeclibcmpd690]	1.41 (inactive)
N=c1[nH]c(=O)c2nc(CNc3ccc(C(=O)NC(CCC(=O)O)C(=O)O)cc3)cnc2[nH]1 (centres undefined) [euspeclibcmpd579]	0.101 (inactive)

Structure (SMILES)	Srxn1-GFP intensity median modified Z-score
C#C[C@]1(OC(C)=O)CCC2C3CCC4=CC(=NO)CCC4C3CC[C@@]21CC (some centres undefined) [euspeclibcmpd54]	-0.443 (inactive)
COc1ccc(-c2cc(=O)c3c(OC)c(OC)c(OC)c(OC)c3o2)cc1OC [euspeclibcmpd1435]	1.9 (inactive)
O=C(O)CN(CCN(CC(=O)O)CC(=O)O)CCN(CC(=O)O)CC(=O)O [euspeclibcmpd916]	-0.735 (inactive)
COC(=O)C[C@H]1C(C)(C)C(=O)C2CC3=C(CC[C@]4(C)C3=CC(=O)O[C@H]4c3ccoc3)[C@@]1(C)C2=O [euspeclibcmpd1591]	0.352 (inactive)
O=C(NCC(O)=NO)c1ccc(Cl)cc1 [euspeclibcmpd774]	0.804 (inactive)
CCC(C)[C@H]1O[C@]2(C=C[C@@H]1C)C[C@@H]1C[C@@H](C/C=C(\C)[C@@H](OC3C[C@H](OC)C(O[C@H]4C[C@H](OC)[C@@H](O)[C@H](C)O4)[C@H](C)O3)[C@@H](C)/C=C/C=C3\CO[C@@H]4[C@H](OC)C(C)=CC(C(=O)O1)[C@]34O)O2 (some centres undefined) [euspeclibcmpd1403]	5.69 (active)
CC(C)c1c(O)ccc2c1CCC1C(C)(C)CCC[C@]21C (some centres undefined) [euspeclibcmpd1572]	8.09 (active)
O=c1c(O)cccc2cc(O)c(O)c(O)c12 [euspeclibcmpd1723]	-0.877 (inactive)
CCC(=O)O[C@H]1[C@H](O[C@@H]2[C@@H](C)[C@H](O[C@H]3C[C@@](C)(OC)[C@@H](O)[C@H](C)O3)C(C)C(=O)O[C@H](CC)[C@@](C)(O)[C@H](O)C(C)C(=O)C(C)C[C@@]2(C)O)O[C@H](C)C[C@@H]1N(C)C (some centres undefined) [euspeclibcmpd411]	0.128 (inactive)
Cc1cc(O)c2c(c1)C(=O)c1cc(O)cc(O)c1C2=O [euspeclibcmpd1604]	0.573 (inactive)
Cc1[nH]c(=O)c(C#N)cc1-c1ccncc1 [euspeclibcmpd1241]	2.87 (active)
CCOC(=O)C1=CC(OC(CC)CC)[C@H](NC(C)=O)[C@@H](N)C1 (some centres undefined) [euspeclibcmpd2394]	-0.535 (inactive)
COc1ccc(C(=O)c2ccc(O)cc2)c(O)c1O [euspeclibcmpd1507]	-0.213 (inactive)
COc1ccc2c(c1)OC[C@@H](Cc1ccc(OC)c(OC)c1)[C@@H]2O [euspeclibcmpd2183]	1.04 (inactive)
CO[C@H]1/C=C/O[C@@]2(C)Oc3c(C)c(O)c4c(O)c(c5c(nc6cc(C)ccn65)c4c3C2=O)NC(=O)/C(C)=C\C=C\C(C)[C@H](O)[C@@H](C)C(O)[C@@H](C)[C@H](OC(C)=O)[C@@H]1C (some centres undefined) [euspeclibcmpd745]	-0.528 (inactive)
O=c1c(Cc2c(O)oc3ccccc3c2=O)c(O)oc2ccccc12 [euspeclibcmpd328]	-0.0638 (inactive)
C=C(NC(=O)C(C)=NC(=O)c1csc(C2=NC3c4csc(n4)C4NC(=O)c5csc(n5)C(C(C)(O)C(C)O)NC(=O)C5CSC(=N5)C(=CC)NC(=O)C(C(C)O)NC(=O)c5csc(n5)C3(CC2)NC(=O)C(C)NC(=O)/C(C)=N/C(=O)C(C)NC(=O)C(C(C)CC)NC2C=Cc3c(C(C)O)cc(nc3C2O)C(=O)OC4C)n1)C(N)=O (centres undefined) [euspeclibcmpd703]	19.1 (active)
CN[C@H]1C[C@@H](N)[C@H](O)[C@@H](O[C@@H]2O[C@H](CO)[C@@H]3OC4(O[C@@H]3[C@@H]2O)O[C@H](C(N)CO)[C@H](O)[C@H](O)[C@H]4O)[C@@H]1O (some centres undefined) [euspeclibcmpd1459]	-0.136 (inactive)
C[C@]12CCC3c4ccc(O)cc4CCC3C1CC[C@@H]2OC(=O)CCC1CCCC1 (some centres undefined) [euspeclibcmpd116]	-0.256 (inactive)
COc1cccc(O)c1O [euspeclibcmpd1624]	10.7 (active)
COc1ccc(SCC(=O)c2ccc(O)cc2O)cc1	1.51 (inactive)
Cc1ccc(O)cc1 [euspeclibcmpd76]	-0.159 (inactive)
Cc1cnn(CCC(=O)NC2CCCN(c3ccc(C)nn3)C2)c1 (centres undefined)	1.37 (inactive)
